The results in this text go back to PubChem BioAssay (NCATS).

Records with an inconclusive call do not appear. Values without a mark were called inactive. Calls of active or inactive are those of the source. Calls follow the shape of the dose curve; as a rule, active = well fitted inhibition curve with a large enough effect; inconclusive = small, poorly fitted or top-dose-only effect; inactive = flat fitted curve, though single readings scatter.
% is scaled to controls: 0 for no effect and ±100 for the full control effect; potency is read from the fitted curve at half-maximal effect.

This assay deals with NIH3T3. In words: Cytotoxic Profiling of Annotated Libraries Using Quantitative High-Throughput Screening (AID 1296008). Also: nearly all actives have a fitted effect of over 60% in size. As to conditions: Five cell lines viability, CellTiter-Glo ATP luminescence, 48-72 h; max response: active compounds read low. In outline:
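Compounds were pin-transferred onto cells and incubated 48 or 72 hr at 37 degree Celsius, 95% humidity. CellTiter-Glo was added, plates sat 10 min at room temperature, then ATP-coupled luminescence was imaged as the viability read-out.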
For orientation: Cellular ATP, detected with luciferase, serves as a proxy for viable cell number.
As to `C=C1C(=O)O[C@@H]2C3C(=C(C)[C@@H](O)[C@@H](OC(=O)/C(=C/C)COC(C)=O)[C@@H]12)C(=O)[C@H]1O[C@@]31C` (some centres not stated), the Potency was 2.24 µM (active). On to `Cc1ccc(C(=O)Nc2ccc(CN3CCN(C)CC3)c(C(F)(F)F)c2)cc1C#Cc1cnc2[nH]ncc2c1`, for which the Potency was 0.58 µM (active).

In the case of `CCOC(=O)[C@@]1(CCCCCCOc2ccc(Cl)cc2)CO1`, the max response is -15.5%. For `CC(/C=C/C(=O)NO)=C\[C@@H](C)C(=O)c1ccc(N(C)C)cc1`, the Potency was 1.3 µM (active). On to `C#CCCCn1cc(-c2cccc3c2N[C@H](C)CC(=O)N3)cn1`, for which the max response is -3.84%. Consider `CCCC1(CCC)CCC2(CCN(CCCN(CC)CC)C2)CC1`, for which the Potency was 3.66 µM (active). For `CCc1cc(C(N)=O)ccc1-n1nc(C(C)C)c2c(-n3cnc(-c4cnn(C)c4)c3)ccnc21`, the Potency is 1.3 µM (active).

Turning to `Nc1nc(O)c(C2=C3C(=Nc4ccccc43)C(=O)NCC2)[nH]1`, the max response is 2.47%. In the case of `C=CC(=O)Nc1cccc(Nc2nc(Nc3ccc(NC4CN(CCF)C4)cc3OC)ncc2C(F)(F)F)c1`, the Potency was 13 µM (active). For `FC(F)(F)c1ccc(/C=C/c2nc(COc3ccc(CCCCn4ccnn4)cc3)co2)cc1`, the max response was -18.7%.

Take `COc1cc(O)cc(OC2OC(CO)C(O)C(O)C2O)c1` (configuration not stated): the outcome was inactive. As to `CN[C@@H]1[C@H](O[C@H]2[C@H](O[C@@H]3[C@@H](O)[C@H](O)[C@@H](N=C(N)N)[C@H](O)[C@H]3N=C(N)N)O[C@@H](C)[C@]2(O)CO)O[C@@H](CO)[C@H](O)[C@H]1O`, the max response was 3.49%. As for `CC(C)NCCCn1c(Sc2cc3c(cc2I)OCO3)nc2c(N)ncnc21`, the Potency is 0.291 µM (active). `O=c1cc(NCCCN[C@@H]2CCOc3c(Br)cc(Br)cc32)[nH]c2ccsc12`: the max response is 2.02%. As to `COC1=CC(=O)C[C@@H](C)[C@@]12Oc1c(Cl)c(OC)cc(OC)c1C2=O`, the max response was -50.9%. Regarding `COC(C)(C)CCn1nc(Nc2c(C)cccc2C)c2cnc(Nc3ccc(OCCN4CCCC4)c(F)c3)nc21`, the Potency is 0.411 µM (active).

As for `CCNC(=O)c1noc(-c2cc(Cl)c(O)cc2O)c1-c1ccc(OC)cc1`, the Potency was 0.92 µM (active).

Consider `COc1ccc(N(C(=O)Nc2c(C)cccc2C)c2cc(Nc3ccc(N4CCN(C)CC4)cc3)ncn2)c(OC)c1`, for which the Potency is 2.06 µM (active). For the compound `COc1cc(O)c2c(c1)C1OC1C[C@H](O)[C@H](O)C(=O)/C=C\C[C@H](C)OC2=O` (some centres not stated), the Potency was 2.06 µM (active). As for `O=C(Nc1ccc(Cl)cc1)C1CCCN(C(=O)c2cccc(-c3ccco3)c2)C1` (configuration not stated), the max response is -26.4%. With `C=C(C)Cn1c(SCC(=O)c2cccs2)nc2sc3c(c2c1=O)CCCC3`, the Potency was 1.84 µM (active). On to `Cc1cc(-c2nc(-c3ccc(OC(F)(F)F)cc3)no2)nn1Cc1ccnc(N2CCN(C3CC3)CC2)c1`, for which the max response is -14.2%. As for `O=C(Cc1cccc(OC(F)(F)F)c1)Nc1ccc(CCCCc2nnc(NC(=O)Cc3ccccn3)s2)nn1`, the Potency is 26.3 µM (active).

Take `C=C(C)C(=O)OC1CC2(C)OC(=CC2=O)C(=C)CC2OC(=O)C(=C)C12` (configuration not stated): the Potency was 2.86 µM (active).

For the compound `COC(=O)Nc1cc(Nc2cc(NC3CC3)c3ncc(C#N)n3n2)c(Cl)c(N2CCN(C)CC2)c1`, the Potency was 14.8 µM (active). In the case of `CC1(C(=O)Nc2ccc(F)nc2)CCCN1c1nc(Nc2cc(C3CC3)[nH]n2)c2cccn2n1` (configuration not stated), the Potency is 4.61 µM (active). In the case of `C=C[C@@]12COC(=O)C(=C)[C@@H]1[C@@H](O)[C@H](C(=C)C(=O)OC)[C@@H](O)C2`, the max response was -16.2%.

Regarding `CN1CCC(NC(=O)c2cc(-c3c(O)cc(O)cc3Oc3ccc([N+](=O)[O-])cc3)on2)CC1`, the Potency was 5.8 µM (active). For the compound `CC1CC(=O)C2=C(C1)C1OC1C1(O)C2C(=O)c2cccc(O)c2C1O` (configuration not stated), the max response was -27%.

For `N#Cc1ccnc(Nc2cc(C3CCN(C4COC4)CC3)cc(N3CCC(F)(F)C3)n2)c1`, the Potency is 20.9 µM (active). Consider `CC(C)c1ccccc1OC(=O)NCCc1ccc2ccccc2c1`, for which the max response is 3.78%.

As to `CC[C@@H](C)Nc1cc(C(=O)NC2CC3CCC(C2)N3c2ccc(C(=O)C3CC3)cn2)c(C)cc1C(N)=O` (some centres not stated), the Potency is 0.206 µM (active).
